In PubChem BioAssay AID743360 (Molecular Libraries Program, Specialized Chemistry Center, …, 2014) one finds CRC/CRC0 ratio data, which are given here for 16 compounds.

Where “and” joins values, the source holds several entries; their conditions need not be identical. Equal values may be shown once. Calls of active or inactive are those of the source.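 Rule for the calls: active = calcium retention capacity relative to untreated control above about 1.1 ratio (limit read from the data); inactive = the rest.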

The nature of this assay: mitochondrial Ca2+ retention capacity increase – biochemical, dry powder samples, uHTS hits, Calcium Green-5N, dose response (AID 743360). Particulars: isolated mitochondria, Ca retention capacity.
As for `O=C(Nc1ccc(CN2CCCCC2)cc1)c1cccc(OCc2ccccc2)c1`, the CRC/CRC0 ratio at 12.5 uM (higher = more inhibition) is 3.54 (active).
As to `COc1ccc(Cl)cc1C(=O)Nc1cccc(CN2CCN(C(=O)OC(C)(C)C)CC2)c1`, the CRC/CRC0 ratio at 12.5 uM (higher = more inhibition) was 1.08 (inactive).
As for `O=C(Nc1ccc(CN2CCCCC2)cc1)c1cc(Cl)ccc1O`, the CRC/CRC0 ratio at 12.5 uM (higher = more inhibition) was 1.1 (active).
In the case of `COc1ccc(Cl)cc1C(=O)Nc1ccccc1` it was 1.07 (inactive); in that of `COc1ccc(Cl)cc1S(=O)(=O)Nc1ccc(CCN2CCCCC2)cc1`, 1.07 (inactive).
As for `CN1CCN(c2ccc(NS(=O)(=O)c3cccc(Cl)c3)cc2)CC1`, the CRC/CRC0 ratio at 12.5 uM (higher = more inhibition) was 1.05 (inactive).
In the case of `Cc1cc(NC(=O)c2ccc(-n3cnnc3)cc2)no1` it was > 1 (inactive); in that of `COc1ccc(Cl)cc1C(=O)Nc1ccc(CN2CCCCC2)cc1`, 1.8 (active).
The same measure for `Cc1ccc(-c2cc(C(=O)Nc3cccc(Cl)c3)no2)cc1`: > 1 (inactive).
In the case of `COc1ccc(/C=C/C(=O)Nc2cccc(Cl)c2)cc1O` it was 6.53 (active).
As to `COc1ccc(Cl)cc1C(=O)Nc1ccc(N2CCN(C)CC2)cc1`, the CRC/CRC0 ratio at 12.5 uM (higher = more inhibition) is 1.2 (active).
The same measure for `COc1ccc(Cl)c(C(=O)Nc2cccc(CN3CCN(C(=O)OC(C)(C)C)CC3)c2)c1`: 1.04 (inactive); for `CN1CCN(c2ccc(NC(=O)c3ccc(OCc4ccccc4)cc3)cc2)CC1`: 1.08 (inactive).
The same measure for `COc1ccc(Cl)cc1C(=O)Nc1ccc(CN2CCNCC2)cc1`: 1.65 (active); for `O=C(Nc1cc(Cl)ccc1Cl)c1cc(-c2cccc(O)c2)on1`: 4.67 (active); for `O=C(Nc1cccc(Cl)c1)c1cc(-c2cccc(O)c2)on1`: 5.47 (active) and 7.74 (active).
